Experimental data published in PubChem BioAssay (NCATS).
Results filed as inconclusive are left out. Active and inactive are the calls of the source. Calls follow the shape of the dose curve; as a rule, active = well fitted inhibition curve with a large enough effect; inconclusive = small, poorly fitted or top-dose-only effect; inactive = flat fitted curve, though single readings scatter.

Assays:
Assay in all cases: qHTS profiling for inhibitors of Plasmodium falciparum proliferation (AID 504749); also: nearly all actives have a fitted effect of over 60% in size
Settings in all cases: P. falciparum in erythrocytes, SYBR Green DNA, 72 h; series mostly up to 28.7 µM
[1] = system: P94_40
Procedure, shortened: (§1)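 P. falciparum-infected erythrocytes (0.3% parasitemia, 2.5% hematocrit final) were exposed to compounds for 72 h at 37 C in 5% CO2, then lysed with SYBR Green buffer overnight at room temperature; parasite DNA fluorescence was normalized to artemisinin and DMSO controls.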

[2] = system: PAD
Procedure, shortened: as §1

[3] = system: PC15
Procedure, shortened: as §1

[4] = system: PC26
Procedure, shortened: as §1

[5] = system: PC49
Procedure, shortened: as §1

[6] = system: SC27B
Procedure, shortened: as §1

[7] = system: TAB109
Procedure, shortened: as §1

[8] = system: TAB113
Procedure, shortened: as §1

[9] = system: TAB165
Procedure, shortened: as §1

[10] = system: W2
Procedure, shortened: as §1

Measured: Potency
Potency is read from the fitted curve at half-maximal effect.

C[C@H](O)CN(C)C
inactive: all assays above

[O]=[Bi][O]C(=O)[O][Bi]=[O]
inactive: all assays above

O=P(O)(O)OC[C@H]1O[C@](O)(COP(=O)(O)O)[C@@H](O)[C@@H]1O
inactive: all assays above

CN=C1C=CC(=C(c2ccc(N(C)C)cc2)c2ccc(N(C)C)cc2)C=C1
active: [1] 1000 nM | [2] 1000 nM | [3] 1000 nM | [4] 1690 nM | [5] 1410 nM | [6] 1000 nM | [7] 891 nM | [8] 891 nM | [9] 891 nM | [10] 151 nM

OCCCNc1ccccc1
inactive: all assays above

COC(=O)CCC[N+](C)(C)C
inactive: all assays above

O=C(O)/C=C/c1ccccc1
inactive: all assays above

CCCCCCCCCCCCCC(=O)OCC(COP(=O)([O-])OCC[N+](C)(C)C)OC(=O)CCCCCCCCCCCCC (stereo not given)
inactive: all assays above

NC(=S)NS(=O)(=O)c1ccc(N)cc1
inactive: all assays above

CCC(C(=O)NC(N)=O)c1ccccc1 (stereo not given)
inactive: all assays above

O=C(OCc1ccccc1)c1ccc(O)cc1
inactive: all assays above

CCCCC(CC)CCC(CC(C)C)OS(=O)(=O)O (stereo not given)
inactive: all assays above

CCN(CC)CCCC(C)Nc1cc(/C=C/c2ccccc2Cl)nc2cc(Cl)ccc12 (stereo not given)
active: [1] 1780 nM | [2] 1000 nM | [3] 2000 nM | [4] 5360 nM | [5] 8910 nM | [6] 2820 nM | [7] 2510 nM | [8] 1780 nM | [9] 2240 nM | [10] 601 nM

O=C(CCCCCCCCCCCCC1CCCC1)Nc1ccc(S(=O)(=O)c2ccc(NC(=O)CCCCCCCCCCCCC3CCCC3)cc2)cc1
inactive: all assays above

N[C@H](CC(=O)O)C(=O)O
inactive: all assays above

NCCO/C=C/[C@H](N)C(=O)O
inactive: all assays above

O=C1[O][Bi][O]c2ccccc21
inactive: all assays above

O=C(O)C1=C(CSc2nnnn2CS(=O)(=O)O)CS[C@@H]2[C@H](NC(=O)[C@H](O)c3ccccc3)C(=O)N12
inactive: all assays above

O=C(/C=C/c1cccc(F)c1)NC1CC1
inactive: all assays above

CN1C(=O)C[C@@H](C(=O)N[C@@H](Cc2cnc[nH]2)C(=O)N2CCC[C@H]2C(N)=O)NC1=O
inactive: all assays above

CCCCC[C@H](O)/C=C/[C@@H]1[C@H]2C/C(=C/CCCC(=O)O)O[C@H]2C[C@H]1O
inactive: all assays above

NCC(O)CC(=O)O (stereo not given)
inactive: all assays above

CCOC(=O)Cc1ccc(-c2ccccc2)cc1
inactive: all assays above

CO[C@H]1C[C@@H]2CC[C@@H](C)[C@@](O)(O2)C(=O)C(=O)N2CCCC[C@H]2C(=O)O[C@H]([C@H](C)C[C@@H]2CC[C@@H](OC(=O)C(C)(CO)CO)[C@H](OC)C2)CC(=O)[C@H](C)/C=C(\C)[C@@H](O)[C@@H](OC)C(=O)[C@H](C)C[C@H](C)/C=C/C=C/C=C/1C
inactive: all assays above

CCCC(=O)O
inactive: all assays above

ClC(Cl)Cl
inactive: all assays above

O[C@@H]([C@H](O)[C@H](O)CBr)[C@H](O)CBr
inactive: all assays above

COc1cc(NCCCC(C)N)c2ncccc2c1 (stereo not given)
active: [1] 4470 nM | [2] 398 nM | [3] 3550 nM | [4] 1690 nM | [6] 11200 nM | [7] 4470 nM | [8] 8910 nM | [9] 2240 nM | [10] 1510 nM
inactive: [5]

O=S(=O)(O)CC(S)CS (stereo not given)
inactive: all assays above

CC(C)(COP(=O)(O)OP(=O)(O)OC[C@H]1O[C@@H](n2cnc3c(N)ncnc32)[C@H](O)[C@@H]1OP(=O)(O)O)C(O)C(=O)NCCC(=O)NCCS (stereo not given in full)
inactive: all assays above

CCCCCCCCCCCC(=O)OCC(O)CO (stereo not given)
inactive: all assays above

O=C(NNCS(=O)(=O)O)c1ccncc1
inactive: all assays above

Cc1ccc(C(C)(C)c2ccc(C)cc2)cc1
inactive: all assays above

CC1CCC(NC(=O)N(CCCl)N=O)CC1 (stereo not given)
active: [10] 10700 nM
inactive: all other assays above

C=C(C)C1CC=C(C)CC1 (stereo not given)
inactive: all assays above

CCOc1ccc(S(=O)(=O)O)c2cccnc12
inactive: all assays above

C[Se]CC[C@H](N)C(=O)O
inactive: all assays above

CC(C)c1ncc([N+](=O)[O-])n1C
inactive: all assays above

CC(/C=C/C=C(\C)C(=O)O[C@@H]1O[C@H](CO[C@@H]2O[C@H](CO)[C@@H](O)[C@H](O)[C@H]2O)[C@@H](O)[C@H](O)[C@H]1O)=C\C=C\C=C(C)\C=C\C=C(/C)C(=O)O[C@@H]1O[C@H](CO[C@@H]2O[C@H](CO)[C@@H](O)[C@H](O)[C@H]2O)[C@@H](O)[C@H](O)[C@H]1O
inactive: all assays above

NC(N)=O
inactive: all assays above

O=C(O)CCCC/C=C(\c1ccccc1)c1cccnc1
inactive: all assays above

CCCCO
inactive: all assays above

C(=C\c1ccncc1)/c1ccccc1
inactive: all assays above

CO
inactive: all assays above

[O]=[Bi][O][Bi]=[O]
inactive: all assays above

COC(=O)C(CN)c1c[nH]c2ccc(OC)cc12 (stereo not given)
inactive: all assays above
